About 79,000 compounds went through this panel and 15% of them were active in at least one assay; those are over-represented in the sample as a whole. The source made the active and inactive calls. Cut-off read from the data, not from the text of the source: active = growth inhibition above about 70%; inactive = the rest.
Legend:
[1] = NCI Yeast Anticancer Drug Screen. Data for the rad52 strain (AID 147);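 note: 0% = growth of vehicle-treated control cultures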; conditions: S. cerevisiae rad52 mutant growth inhibition, active compounds read high
Summary of the method: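 Inhibition of yeast growth, referenced to vehicle controls, was the measured output for a strain with defective DNA damage repair.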

[2] = NCI Yeast Anticancer Drug Screen. Data for the rad50EPP+ strain (AID 151);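 note: 0% = growth of vehicle-treated control cultures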; conditions: S. cerevisiae rad50 mutant strain, active compounds read high
Summary of the method: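 Genetically defined yeast (rad50EPP+, DNA damage repair alteration) is grown with compound, and inhibition of growth is expressed relative to vehicle-treated controls.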

[3] = NCI Yeast Anticancer Drug Screen. Data for the mgt1 strain (AID 153); conditions: S. cerevisiae mgt1 mutant growth inhibition, active compounds read high
Summary of the method: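 In the mgt1 strain, test compounds were added and growth inhibition was determined relative to vehicle-treated controls.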

[4] = NCI Yeast Anticancer Drug Screen. Data for the rad50 strain (AID 155);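 note: 0% = growth of vehicle-only cultures of the same strain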; conditions: S. cerevisiae rad50 strain growth inhibition, active compounds read high
Summary of the method: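 Growth of the mutant yeast was measured after compound exposure and referenced to vehicle-treated cultures.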

[5] = NCI Yeast Anticancer Drug Screen. Data for the rad14 strain (AID 159);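 note: 0% = growth of vehicle-treated control cultures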; conditions: S. cerevisiae rad14 strain growth inhibition, active compounds read high
Summary of the method: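 Here, inhibition of yeast growth was measured after compound exposure, using a strain with a genetic defect in DNA damage repair and vehicle-treated cultures as the reference.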

[6] = NCI Yeast Anticancer Drug Screen. Data for the sgs1 mgt1 strain (AID 161);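 note: 0% = growth of cultures given vehicle only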; conditions: S. cerevisiae sgs1 mgt1 strain, active compounds read high
Summary of the method: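 Read-out: growth inhibition vs vehicle controls. Cells: mutant yeast strain deficient in DNA damage repair.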

[7] = NCI Yeast Anticancer Drug Screen. Data for the CLN2oe strain (AID 163);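 note: 0% = growth of vehicle-only control cultures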; conditions: S. cerevisiae CLN2oe strain, active compounds read high
Summary of the method: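 First, the altered yeast strain was treated with each compound; second, its growth was measured; finally, inhibition was derived by comparison with vehicle controls.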

[8] = NCI Yeast Anticancer Drug Screen. Data for the cln2 rad14 strain (AID 165);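 note: 0% = growth equal to vehicle treated cultures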; conditions: S. cerevisiae cln2 rad14 strain, active compounds read high
Summary of the method: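 Test compounds were added to cln2 rad14 yeast cultures; inhibition of growth was then determined by comparison with vehicle treatment.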

[9] = NCI Yeast Anticancer Drug Screen. Data for the bub3 strain (AID 167); conditions: S. cerevisiae bub3 mutant strain, active compounds read high
Summary of the method: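 Whole-cell yeast assay. The mutant strain was incubated with compounds, and growth inhibition was determined by comparison with vehicle-treated cells.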

[10] = NCI Yeast Anticancer Drug Screen. Data for the wt2 strain (AID 169);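 note: 0% = growth of vehicle-treated yeast cultures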; conditions: S. cerevisiae wt2 strain growth inhibition, active compounds read high
Summary of the method: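 The panel's yeast strains carry defined changes in DNA repair or cell cycle genes. Each strain is grown with compound, and growth loss is scored relative to vehicle.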

[11] = NCI Yeast Anticancer Drug Screen. Data for the mlh1 strain (AID 171);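 note: 0% = growth of vehicle-treated control cultures of the same strain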; conditions: S. cerevisiae mlh1 strain growth inhibition, active compounds read high
Summary of the method: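 Inhibition values reflect reduced yeast growth in the presence of compound, referenced to vehicle controls, using a strain chosen for its alteration in DNA repair or cell cycle control.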

[12] = NCI Yeast Anticancer Drug Screen. Data for the sgs1 strain (AID 173);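 note: 0% = growth of vehicle-only control cultures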; conditions: S. cerevisiae sgs1 mutant, active compounds read high
Summary of the method: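 Vehicle-treated cultures served as reference for growth inhibition of a yeast strain altered in DNA damage repair or cell cycle control after compound exposure.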

[13] = NCI Yeast Anticancer Drug Screen. Data for the mlh1 rad18 strain (AID 175); conditions: S. cerevisiae mlh1 rad18 strain growth inhibition, active compounds read high
Summary of the method: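 Inhibition values reflect reduced growth of mutant yeast versus vehicle-treated controls following compound exposure; the mutations affect DNA damage repair.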

[14] = NCI Yeast Anticancer Drug Screen. Data for the rad18 strain (AID 177); conditions: S. cerevisiae rad18 mutant growth inhibition, active compounds read high
Summary of the method: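 Steps: expose repair-mutant yeast to compound; measure growth; express as inhibition relative to vehicle control.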

[15] = at 5.0 µM (retest, dose inferred, filed as 0.5)
[16] = at 50.0 µM (retest, dose inferred, filed as 5.0)

Measured: growth inhibition

Cc1cc(C(C)(C)CC(C)(C)C)cc(O)c1O
active: [1]; at 11.0 µM 77% | [1]; at 33.0 µM 96% | [1]; at 100.0 µM 98% | [2]; at 11.0 µM 79% | [2]; at 33.0 µM 83% | [2]; at 100.0 µM 88% | [3]; at 11.0 µM 87% | [3]; at 33.0 µM 97% | [3]; at 100.0 µM 98% | [4]; [15] 95% | [4]; at 33.0 µM 93% | [4]; [16] 99% | [4]; at 50.0 µM 92% | [4]; at 100.0 µM 97% | [5]; at 11.0 µM 80% | [5]; at 33.0 µM 93% | [5]; at 100.0 µM 97% | [6]; [16] 97% | [7]; at 11.0 µM 81% | [7]; at 33.0 µM 97% | [7]; at 100.0 µM 98% | [8]; [16] 95% | [9]; at 11.0 µM 74% | [9]; at 33.0 µM 97% | [9]; [16] 99% | [9]; at 100.0 µM 98% | [10]; at 11.0 µM 71% | [10]; at 33.0 µM 89% | [11]; at 11.0 µM 85% | [11]; at 33.0 µM 88% | [11]; at 100.0 µM 99% | [12]; at 11.0 µM 82% | [12]; at 33.0 µM 92% | [12]; at 100.0 µM 97% | [13]; [15] 83% | [13]; [16] 100% | [13]; at 50.0 µM 92% | [14]; at 11.0 µM 88% | [14]; at 33.0 µM 96% | [14]; at 100.0 µM 98%
inactive: [1]; at 1.2 µM 12% | [1]; at 3.7 µM 34% | [2]; at 1.2 µM 44% | [2]; at 3.7 µM 69% | [3]; at 1.2 µM 23% | [3]; at 3.7 µM 40% | [4]; at 1.2 µM -7% | [4]; at 3.7 µM 12% | [4]; at 11.0 µM 69% | [5]; at 1.2 µM -7% | [5]; at 3.7 µM 9% | [6]; [15] 4% | [7]; at 1.2 µM 2% | [7]; at 3.7 µM 35% | [8]; [15] 37% | [9]; at 1.2 µM 1% | [9]; at 3.7 µM 19% | [9]; [15] 21% | [10]; at 1.2 µM 2% | [10]; at 3.7 µM 27% | [10]; at 100.0 µM 54% | [11]; at 1.2 µM 6% | [11]; at 3.7 µM 20% | [12]; at 1.2 µM 14% | [12]; at 3.7 µM 35% | [14]; at 1.2 µM 5% | [14]; at 3.7 µM 23%

Source: PubChem BioAssay (NCI)
